Measurements as given in PubChem BioAssay (NCI).
The panel holds about 83,000 compounds, 20% with a hit somewhere; the sample as a whole holds those more often.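 Treatment: one concentration, 48 hours, 96-well format. Scoring: percent growth, with anything below 10 considered active.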 The source made the active and inactive calls.

Assays:
Test in all cases: NCI-60 one-dose screen, 48 h (100 = growth as untreated, 0 = no growth, -100 = all killed)
Conditions in all cases: 10 µM
[1] = system: T-47D breast
[2] = system: BT-549 breast
[3] = system: MDA-MB-435 melanoma
[4] = system: SW-620 colon
[5] = system: MCF7 breast
[6] = system: HCT-116 colon
[7] = system: HCC-2998 colon
[8] = system: KM12 colon
[9] = system: MDA-MB-468 breast

Measured: growth

Cc1noc2c(Cc3ccc([N+](=O)[O-])cc3)nn(CC(=O)N/N=C/c3ccc(Br)cc3)c(=O)c12
inactive: [1] 62% | [2] 94.3% | [3] 92.3% | [4] 97.4% | [5] 68.4% | [6] 64.4% | [7] 91.9% | [8] 84.2% | [9] 95.3%

COc1cc(/C=C/C(=O)c2ccc(F)cc2)ccc1Oc1nc(Nc2ccc(F)cc2)nc(N(C)C)n1
inactive: [1] 28.5% | [2] 88.6% | [3] 68.5% | [5] 16.6% | [6] 30.2% | [7] 89% | [8] 61% | [9] 28%
active: [4] 2.33%

CNC(=O)c1cccc(N2CCc3c2ccc(NC(=O)Nc2ccc(N4CCN(C)CC4)c(C(F)(F)F)c2)c3F)c1
inactive: [1] 94.5% | [2] 11.6% | [9] 90.4%
active: [3] -96.1% | [4] -71.7% | [5] -79.8% | [6] -95.3% | [7] -94.1% | [8] -88.1%

O=c1nc(-c2ccccc2)cc(-c2cc3ccccc3nc2Cl)[nH]1
inactive: [1] 45.5% | [2] 12.9% | [3] 53.5% | [7] 44.9% | [9] 17.2%
active: [4] -63.6% | [5] 4.69% | [6] -91.6% | [8] -15.4%

O=C(Nc1cc(Cl)cc(Cl)c1)Nc1cc(Cl)cc(Cl)c1
active: [1] -18.9% | [2] -41.1% | [3] -47% | [4] -42.3% | [5] -21.2% | [6] -79.3% | [7] -27.3% | [8] -22.9% | [9] -40.1%

CN(C)CCNC(=O)OCCCCOc1cc(O)c2c(=O)cc(-c3ccccc3)oc2c1
active: [1] -65.8% | [2] -59.9% | [3] -51% | [4] -31.7% | [5] -89.8% | [6] -68.9% | [7] -50.8% | [8] -49.8% | [9] -81.1%

Cc1ccc(/C(CSc2nnc(-c3c[nH]c4ccccc34)n2-c2ccccc2)=N/O)cc1
inactive: [8] 50.2%
active: [1] -47.3% | [2] -75.5% | [3] -100% | [4] -80.4% | [5] -55% | [6] 2.62% | [7] -41.9% | [9] -88.8%

CCCCCc1ccc(S(=O)(=O)N(C(C)=O)c2cc(-c3csc(N(C)C(C)=O)n3)ccc2N2CCN(C)CC2)cc1
inactive: [1] 30.4% | [2] 73.9% | [8] 15.7% | [9] 20.9%
active: [3] -97.4% | [4] -77.9% | [5] -73.1% | [6] -87.8% | [7] -67.8%

Clc1ccc(/C=N/Nc2ncnc3sc4c(c23)CCN(Cc2ccccc2)C4)cc1
inactive: [7] 19.8%
active: [1] -0.297% | [2] -6.23% | [3] -45.3% | [4] -74% | [5] -47.5% | [6] -93.5% | [8] -26.9% | [9] -62.4%

COc1ccc2nc(Cl)c(-c3cc(-c4ccccc4)nc(=S)[nH]3)cc2c1
active: [3] -27.6%
inactive: [1] 76.4% | [2] 14.7% | [4] 78.9% | [5] 65% | [6] 66.4% | [7] 97.3% | [8] 76.8% | [9] 76%

CN1C(=O)N(C)C2SC(N/N=C/c3ccccc3F)=NC21 (stereo not drawn)
inactive: [1] 64.3% | [2] 45.4% | [4] 47.4% | [5] 32% | [6] 37.5% | [7] 88.5% | [8] 45.2%
active: [3] -16.6% | [9] 0.576%

COc1cccc2nc(Nc3cccc(NC(=O)c4ccc(CN5CCCN(C)CC5)c(C(F)(F)F)c4)c3)ccc12
active: [1] -55.9% | [2] -92.5% | [3] -100% | [4] -97.5% | [5] -90% | [6] -64.7% | [7] -96.6% | [8] -63.9% | [9] -87.9%
